# In PubChem BioAssay (EPA / NIEHS):
# Active and inactive are the calls of the source. How the source made its calls: active means hit-call score of the fitted dose curve at least 0.9, where 1 is the maximum; inactive means score below 0.9.
# Assays:
# [1] = read-out: Monokine induced gamma interferon (MIG), CXCL9 (gene 4283); experiment: BSK_3C_MIG: BioMAP Diversity Plus: 3C Assay for Monokine induced gamma interferon (MIG) Biomarker Activity (AID 2283021); details: primary human endothelial cells (HUVEC); actives raise or lower the signal;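 on AC50: MIG protein level measured by immunoassay in the treated endothelial cultures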
# How it was run: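 HUVEC primary endothelial cultures dosed with chemical; MIG quantified by ELISA at 24 h. Data fitted bidirectionally against DMSO control, with parallel SRB total-protein staining for cytotoxicity.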
# [2] = BSK_3C_SRB: Viability Assessment in the BioMAP Diversity Plus: 3C Assay (AID 2283023); details: primary human endothelial cells (HUVEC);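 further: cells read 24 h after compound dosing; fitted both ways against DMSO so a hit may be signal rise or drop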
# How it was run: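 HUVEC, 24 h post-dose; 10% TCA fix, 0.1% SRB stain, A560 nm. Bidirectional curve fit vs DMSO negative control.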
# [3] = read-out: Matrix Metallopeptidase 1 (MMP1), MMP1 (gene 4312); experiment: BSK_BE3C_MMP1: BioMAP Diversity Plus: BE3C Assay for Matrix Metallopeptidase 1 (MMP1) Biomarker Activity (AID 2283024); details: primary human bronchial epithelial cells; actives raise or lower the signal
# How it was run: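 Human primary bronchial epithelial cells (BE3C system) dosed for 24 h; MMP-1 quantified by ELISA. Bidirectional fit against DMSO; cytotoxicity tracked in parallel cultures by SRB total-protein staining.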
# [4] = BSK_3C_Vis: BioMAP Diversity Plus: 3C Assay for Morphology Visualization (AID 2283025); details: primary human endothelial cells (HUVEC);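 further: fitted both ways so gain or loss versus DMSO counts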;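 on AC50: light microscopy image of cell morphology used as background control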
# How it was run: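 Human umbilical vein endothelial cell morphology was inspected by light microscopy 24 h after chemical dosing; scored bidirectionally relative to DMSO.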
# [5] = read-out: Pselectin, SELP (gene 6403); experiment: BSK_4H_Pselectin: BioMAP Diversity Plus: 4H Assay for Pselectin Biomarker Activity (AID 2283026); details: primary human endothelial cells (HUVEC); actives raise or lower the signal
# How it was run: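 Primary human umbilical vein endothelial cells were treated 24 h, and cell-surface P-selectin was then quantified by ELISA. Bidirectional fit versus DMSO; cytotoxicity checked in parallel cultures by SRB total-protein staining.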
# [6] = BSK_4H_SRB: Viability Assessment in the BioMAP Diversity Plus: 4H Assay (AID 2283027); details: primary human endothelial cells (HUVEC);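 further: cells exposed to compound for 24 h before staining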;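 on AC50: curves fitted both ways versus DMSO so AC50 may be loss or gain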
# How it was run: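 Absorbance at 560 nm of SRB-stained total protein served as the viability read-out in confluent primary human umbilical vein endothelium 24 h after chemical treatment. Curves were fitted bidirectionally against DMSO as negative control.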
# [7] = BSK_BE3C_SRB: Viability Assessment in the BioMAP Diversity Plus: BE3C Assay (AID 2283028); details: primary human bronchial epithelial cells;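 on AC50: fitted both ways so AC50 may mark signal gain or loss versus DMSO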
# How it was run: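 Primary human bronchial epithelium; chemical dosing, 24 h; 10% TCA fix, 0.1% SRB stain, A560; bidirectional fit vs DMSO baseline.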
# [8] = read-out: Thrombomodulin, THBD (gene 7056); experiment: BSK_3C_Thrombomodulin: BioMAP Diversity Plus: 3C Assay for Thrombomodulin Biomarker Activity (AID 2283029); details: primary human endothelial cells (HUVEC); actives raise or lower the signal
# How it was run: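 Human umbilical vein endothelial cells were exposed to chemicals for 24 h; cell-surface thrombomodulin quantified by ELISA, with bidirectional fitting against DMSO baseline.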
# [9] = read-out: Vascular endothelial growth factor receptor 2 (Homo sapiens) (UniProt P35968); experiment: BSK_4H_VEGFRII: BioMAP Diversity Plus: 4H Assay for Vascular endothelial growth factor receptor 2 (VEGFR2) Biomarker Activity (AID 2283031); details: primary human endothelial cells (HUVEC); actives raise or lower the signal;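 on AC50: cell-surface VEGFR2 protein level quantified by ELISA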
# How it was run: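 HUVEC (human primary), 4H system; 24 h post-dose; VEGFRII by ELISA; bidirectional curve fit vs DMSO baseline; gain or loss of signal scored.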
# [10] = read-out: Urokinase-type plasminogen activator receptor (uPAR), PLAUR (gene 5329); experiment: BSK_4H_uPAR: BioMAP Diversity Plus: 4H Assay for Urokinase-type plasminogen activator receptor (uPAR) Biomarker Activity (AID 2283030); details: primary human endothelial cells (HUVEC); actives raise or lower the signal
# How it was run: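 HUVEC, 24 h post-dose; uPAR by ELISA; bidirectional fit vs DMSO baseline.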
smiles,measurement,setting,value
c1ccc2[nH]c(-c3cscn3)nc2c1,outcome,[1],inactive
same,outcome,[2],inactive
same,outcome,[3],inactive
same,outcome,[4],inactive
same,outcome,[5],inactive
same,outcome,[6],inactive
same,outcome,[7],inactive
same,outcome,[8],inactive
same,outcome,[9],inactive
CSC(=O)c1cccc2nnsc12,outcome,[1],inactive
same,outcome,[2],inactive
same,outcome,[3],inactive
same,outcome,[4],inactive
same,outcome,[5],inactive
same,outcome,[6],inactive
same,outcome,[7],inactive
same,outcome,[8],inactive
same,outcome,[9],inactive
C#C[C@]1(O)CC[C@H]2[C@@H]3CCC4=CC(=O)CC[C@@H]4[C@H]3CC[C@@]21CC,outcome,[1],inactive
same,outcome,[2],inactive
same,AC50,[3],3.16 µM (active)
same,outcome,[4],inactive
same,outcome,[6],inactive
same,outcome,[7],inactive
same,outcome,[8],inactive
same,outcome,[9],inactive
CCOC(=O)c1ccc(O)cc1,outcome,[1],inactive
same,outcome,[2],inactive
same,outcome,[3],inactive
same,outcome,[4],inactive
same,outcome,[6],inactive
same,outcome,[7],inactive
same,outcome,[8],inactive
same,outcome,[10],inactive
same,outcome,[9],inactive
C[C@]12C[C@H](O)[C@H]3[C@@H](CCC4=CC(=O)CC[C@@]43C)[C@@H]1CC[C@@H]2C(=O)CO,outcome,[1],inactive
same,outcome,[2],inactive
same,outcome,[3],inactive
same,outcome,[4],inactive
same,outcome,[6],inactive
same,outcome,[7],inactive
same,outcome,[8],inactive
same,outcome,[9],inactive
CCCCCOC(=O)COc1cc(N2C(=O)C3=C(CCCC3)C2=O)c(F)cc1Cl,outcome,[1],inactive
same,outcome,[2],inactive
same,outcome,[3],inactive
same,outcome,[4],inactive
same,outcome,[6],inactive
same,outcome,[7],inactive
same,outcome,[8],inactive
same,outcome,[9],inactive
CCOC(=O)C(C)Oc1ccc(Oc2cnc3cc(Cl)ccc3n2)cc1 (stereo not drawn),outcome,[1],inactive
same,outcome,[2],inactive
same,outcome,[3],inactive
same,outcome,[4],inactive
same,outcome,[6],inactive
same,outcome,[7],inactive
same,outcome,[8],inactive
same,outcome,[9],inactive
COC(=O)c1c(Cl)nn(C)c1S(=O)(=O)NC(=O)Nc1nc(OC)cc(OC)n1,outcome,[1],inactive
same,outcome,[2],inactive
same,outcome,[3],inactive
same,outcome,[4],inactive
same,outcome,[6],inactive
same,outcome,[7],inactive
same,outcome,[8],inactive
same,outcome,[9],inactive
COC(=O)c1ccccc1C(=O)O,outcome,[1],inactive
same,outcome,[2],inactive
same,outcome,[3],inactive
same,outcome,[4],inactive
same,outcome,[6],inactive
same,outcome,[7],inactive
same,outcome,[8],inactive
same,outcome,[9],inactive
CC(C)CCCCCCc1ccc(O)cc1,AC50,[1],8.53 µM (active)
same,AC50,[2],9.24 µM (active)
same,AC50,[3],32 µM (active)
same,AC50,[4],5.31 µM (active)
same,AC50,[6],6.94 µM (active)
same,AC50,[7],36 µM (active)
same,AC50,[8],20 µM (active)
same,AC50,[10],9.57 µM (active)
same,AC50,[9],5.29 µM (active)
CCCN(CCC)C(=O)SCC,outcome,[1],inactive
same,outcome,[2],inactive
same,outcome,[3],inactive
same,outcome,[4],inactive
same,outcome,[6],inactive
same,outcome,[7],inactive
same,outcome,[8],inactive
same,outcome,[9],inactive
Cc1nn(C)c(Oc2ccccc2)c1C=NOCc1ccc(C(=O)OC(C)(C)C)cc1,outcome,[1],inactive
same,AC50,[2],9.91 µM (active)
same,AC50,[3],4.59 µM (active)
same,AC50,[4],15.2 µM (active)
same,AC50,[6],16.3 µM (active)
same,AC50,[7],12 µM (active)
same,AC50,[8],5.41 µM (active)
same,outcome,[9],inactive
C=CCOC(Cn1ccnc1)c1ccc(Cl)cc1Cl (stereo not drawn),outcome,[1],inactive
same,outcome,[2],inactive
same,outcome,[3],inactive
same,AC50,[4],9.8 µM (active)
same,outcome,[6],inactive
same,outcome,[7],inactive
same,outcome,[8],inactive
same,outcome,[9],inactive
COC(=O)c1ccc(I)cc1S(=O)(=O)NC(=O)Nc1nc(C)nc(OC)n1,outcome,[1],inactive
same,outcome,[2],inactive
same,outcome,[3],inactive
same,outcome,[4],inactive
same,outcome,[6],inactive
same,outcome,[7],inactive
same,outcome,[8],inactive
same,outcome,[9],inactive
O=C(c1ccc(O)cc1O)c1ccc(O)cc1O,outcome,[1],inactive
same,outcome,[2],inactive
same,outcome,[3],inactive
same,outcome,[4],inactive
same,outcome,[6],inactive
same,outcome,[7],inactive
same,outcome,[8],inactive
same,outcome,[9],inactive
N[C@@H](Cc1cc(I)c(Oc2ccc(O)c(I)c2)c(I)c1)C(=O)O,outcome,[1],inactive
same,outcome,[2],inactive
same,AC50,[3],3.8 µM (active)
same,outcome,[4],inactive
same,outcome,[6],inactive
same,outcome,[7],inactive
same,outcome,[8],inactive
same,outcome,[10],inactive
same,outcome,[9],inactive
CC1(C)C(C=C(Cl)Cl)C1C(=O)OCc1cccc(Oc2ccccc2)c1 (stereo not drawn),outcome,[1],inactive
same,AC50,[2],6.15 µM (active)
same,outcome,[3],inactive
same,AC50,[4],20 µM (active)
same,outcome,[6],inactive
same,outcome,[7],inactive
same,outcome,[8],inactive
same,outcome,[9],inactive
O=C(O)c1ccccc1,outcome,[1],inactive
same,outcome,[2],inactive
same,outcome,[3],inactive
same,outcome,[4],inactive
same,outcome,[6],inactive
same,outcome,[7],inactive
same,outcome,[8],inactive
same,outcome,[9],inactive
CCCCC(CC)CN1C(=O)C2C3C=CC(C3)C2C1=O (stereo not drawn),outcome,[1],inactive
same,AC50,[2],16.9 µM (active)
same,AC50,[3],15.9 µM (active)
same,outcome,[4],inactive
same,outcome,[6],inactive
same,AC50,[7],17.3 µM (active)
same,outcome,[8],inactive
same,outcome,[9],inactive
CCOC(=O)[C@H](C)Oc1ccc(Oc2nc3ccc(Cl)cc3o2)cc1,outcome,[1],inactive
same,outcome,[2],inactive
same,outcome,[3],inactive
same,outcome,[4],inactive
same,outcome,[6],inactive
same,outcome,[7],inactive
same,outcome,[8],inactive
same,outcome,[9],inactive
CCCCOC(=O)[C@@H](C)Oc1ccc(Oc2ccc(C(F)(F)F)cn2)cc1,outcome,[1],inactive
same,outcome,[2],inactive
same,outcome,[3],inactive
same,AC50,[4],39 µM (active)
same,outcome,[6],inactive
same,outcome,[7],inactive
same,outcome,[8],inactive
same,outcome,[9],inactive
S=C([S-])NCCNC(=S)[S-].[Mn+2],outcome,[1],inactive
same,outcome,[2],inactive
same,outcome,[3],inactive
same,AC50,[4],39 µM (active)
same,outcome,[6],inactive
same,outcome,[7],inactive
same,outcome,[8],inactive
same,outcome,[10],inactive
same,outcome,[9],inactive
O=C(Nc1ccc([N+](=O)[O-])cc1Cl)c1cc(Cl)ccc1O,outcome,[1],inactive
same,AC50,[2],0.589 µM (active)
same,outcome,[3],inactive
same,AC50,[5],0.302 µM (active)
same,AC50,[6],0.516 µM (active)
same,AC50,[7],0.34 µM (active)
same,AC50,[8],0.148 µM (active)
same,outcome,[9],inactive
CC(=O)S[C@@H]1CC2=CC(=O)CC[C@]2(C)[C@H]2CC[C@@]3(C)[C@@H](CC[C@@]34CCC(=O)O4)[C@H]12,outcome,[1],inactive
same,AC50,[2],25.7 µM (active)
same,outcome,[3],inactive
same,outcome,[4],inactive
same,AC50,[6],32 µM (active)
same,outcome,[7],inactive
same,outcome,[8],inactive
same,outcome,[9],inactive
CCCCOC(=O)C(C)Oc1ccc(Oc2ccc(C(F)(F)F)cn2)cc1 (stereo not drawn),outcome,[1],inactive
same,outcome,[2],inactive
same,outcome,[3],inactive
same,outcome,[4],inactive
same,outcome,[6],inactive
same,outcome,[7],inactive
same,outcome,[8],inactive
same,outcome,[9],inactive
CCCCC(CC)COC(=O)c1ccccc1C(=O)O (stereo not drawn),outcome,[1],inactive
same,outcome,[2],inactive
same,outcome,[3],inactive
same,outcome,[4],inactive
same,outcome,[6],inactive
same,outcome,[7],inactive
same,outcome,[8],inactive
same,outcome,[9],inactive
c1ccc(Nc2ccccc2)cc1,outcome,[1],inactive
same,outcome,[2],inactive
same,outcome,[3],inactive
same,outcome,[4],inactive
same,outcome,[6],inactive
same,outcome,[7],inactive
same,outcome,[8],inactive
same,outcome,[10],inactive
same,outcome,[9],inactive
CCC(O)=C1C(=O)CC(C(=O)O)CC1=O (stereo not drawn),outcome,[1],inactive
same,outcome,[2],inactive
same,outcome,[3],inactive
same,outcome,[4],inactive
same,outcome,[6],inactive
same,outcome,[7],inactive
same,outcome,[8],inactive
same,outcome,[9],inactive
CCCCOCCOCCOCc1cc2c(cc1CCC)OCO2,outcome,[1],inactive
same,AC50,[2],21 µM (active)
same,outcome,[3],inactive
same,outcome,[4],inactive
same,outcome,[6],inactive
same,outcome,[7],inactive
same,outcome,[8],inactive
same,outcome,[9],inactive
CCCCCCC(C)OC(=O)COc1nc(F)c(Cl)c(N)c1Cl (stereo not drawn),AC50,[1],37.7 µM (active)
same,AC50,[2],30.1 µM (active)
same,outcome,[3],inactive
same,AC50,[4],29.4 µM (active)
same,AC50,[6],34.5 µM (active)
same,outcome,[7],inactive
same,outcome,[8],inactive
same,AC50,[9],31.9 µM (active)
CCOC(=O)C(C)Oc1ccc(Oc2nc3ccc(Cl)cc3o2)cc1 (stereo not drawn),outcome,[1],inactive
same,outcome,[2],inactive
same,outcome,[3],inactive
same,outcome,[4],inactive
same,outcome,[6],inactive
same,outcome,[7],inactive
same,outcome,[8],inactive
same,outcome,[9],inactive
CCN(Cc1c(F)cccc1Cl)c1c([N+](=O)[O-])cc(C(F)(F)F)cc1[N+](=O)[O-],outcome,[1],inactive
same,AC50,[2],11.8 µM (active)
same,outcome,[3],inactive
same,AC50,[4],13.7 µM (active)
same,AC50,[6],12.6 µM (active)
same,AC50,[7],8.78 µM (active)
same,outcome,[8],inactive
same,outcome,[9],inactive
